INHIBITION data for 29 molecules are collected here from ChEMBL document CHEMBL4513216, “Probing the Open Global Health Chemical Diversity Library for Multistage-Active Starting Points for Next-Generation Antimalarials” (ACS Infect Dis, 2020).

Molecules are shown by their SMILES. Among all 69,000 compounds or so, about 8,600 (12%) showed an effect of 50% or more. The entries come from a sample that favours strong results as a whole.

This test concerns Plasmodium berghei. Briefly: Screen against P. berghei liver stage (PbLuc), transformed with Luciferase, at 10uM. In kind it is functional, HepG2. The following applies: tested at 10 uM.
As for `O=C(Cn1ccc2ccc(Cl)cc21)NCc1ccc(C(=O)O)cc1`, the INHIBITION is on record as -6.42%.
In the case of `CC(CCc1ccccc1F)C(=O)NS(=O)(=O)CC1CC1` (centres undefined), the INHIBITION came to 10.6%.
Consider `CNC(=O)N1C[C@H]2N(c3ncccn3)CCC[C@@]2(C(=O)NCC2CC2)C1`, for which the INHIBITION amounted to 17.7%.
Take `CC(=O)NCCNC(=O)CN1CCOC(Cn2cccn2)C1` (centres undefined): the INHIBITION was determined as 9.29%.
With `O=C(c1csc(-c2ccc(C(F)(F)F)cc2)n1)N1CCCNCC1`, the INHIBITION was found to be 62.1%.
On to `COc1ncccc1CN1CCC2(CC1)COCCN2C`, for which the INHIBITION is 70.4%.
As for `COCCN1Cc2ccccc2C2(CCN(C(=O)c3ccno3)CC2)C1`, the INHIBITION was -1.36%.
With `CC(C)OCc1noc(C2CC=CC2)n1`, the INHIBITION was -20%.
In the case of `O=C1CC(c2ccsc2)c2sc(C(=O)O)c(-c3ccc(F)cc3)c2N1` (centres undefined), the INHIBITION amounted to -8%.
Take `COc1ccc(Cl)cc1S(=O)(=O)N(C)CC(=O)Nc1cccnc1`: the INHIBITION is reported as 33.4%.
The figure for `CC(C)CC(C)NCc1cccnc1N1CCN(c2ccccn2)CC1` (centres undefined) is 9.56%; for `CN1CCC(CN2CCC3(CCCN(Cc4ccoc4)C3)C2=O)CC1` (centres undefined) it is 1.34%.
The figure for `Cc1cc(C2CCCN2C(=O)NCc2c(C)cc(C)[nH]c2=O)on1` (centres undefined) is 36.1%.
Regarding `CN(C)c1cnn(CC(=O)N2CCCCCC2)c(=O)c1`, the INHIBITION was found to be 15.4%.
The figure for `CC(C)(C)NC(=O)NCc1cnn2ccccc12` is 35.2%.
For `CC(C)c1nccc(C2(c3ccccc3Cl)CCNCC2)n1`, the INHIBITION worked out at 20.2%.
For the molecule `COCCN1CCO[C@H]2[C@H](OCc3cccc(C)n3)CC[C@@H]21`, the INHIBITION turned out to be -8.25%.
`CCC(C)N(Cc1cccnc1)C(=O)c1ccc(OC)cc1O` (centres undefined): the INHIBITION worked out at 32.9%.
Consider `Cc1nc(CN(C)C2CCN(Cc3nnc(C4CC4)o3)C2)no1` (centres undefined), for which the INHIBITION is on record as -55.4%.
As for `Cc1ccccc1N1CCCN(C(=O)CCCn2ccnc2C)CC1`, the INHIBITION is on record as 75.4%.
The figure for `COc1ccc(CN2CCC3(CC2)CCN(CC2CC2)C3=O)cc1` is 52.4%; for `CC(C)c1nn(C)c(N(C)C)c1CNCc1ccc(CO)c(F)c1` it is 23.7%; for `CCN1CCN(C)C(=O)C12CCN(Cc1csc(C)n1)CC2` it is -1.28%.
`c1csc(CN2CCc3ncnc(C4CCOC4)c3CC2)c1` (centres undefined): the INHIBITION is 33%.
For the molecule `O=c1cc2c(nn1CN1CCSCC1)CCC2`, the INHIBITION is listed as 51%.
In the case of `O=C(C1CCOC1)N1CC[C@@H](O)[C@@H]1Cc1ccccc1` (some centres undefined), the INHIBITION is recorded as 10.7%.
With `NCC(=O)N1CCCC1c1ccc(C(=O)NCc2ccoc2)s1` (centres undefined), the INHIBITION amounted to 64.5%.
Take `Nc1nc(N)c2c(n1)OC1(CCCN(Cc3nccs3)CC1)C2` (centres undefined): the INHIBITION is 10.25%.
Take `Cc1ncc(CN2CCCC(O)(c3ccc(F)cc3)CC2)n1C` (centres undefined): the INHIBITION is 21.255%.
